Experimental findings from PubChem BioAssay AID686978 (National Center for Advancing Translational Sciences (NCATS), 2013) are described below.

“And” between values parts separate entries of the source, which are not always exact repeats. Equal entries are not always repeated. Hit rate of the full screen: of about 420,000 compounds, about 64,000 (15%) were called active. Roughly 27% stayed inconclusive and do not appear here. Calls come from the whole dose curve; as a rule, active = well fitted inhibition curve with a large enough effect; inconclusive = small, poorly fitted or top-dose-only effect; inactive = flat fitted curve, though single readings scatter. Only a sample is shown. Entries that show only a call come without a potency.
Potency is the fitted concentration of half-maximal effect.

A short description of this assay: qHTS for Inhibitors of human tyrosyl-DNA phosphodiesterase 1 (TDP1): qHTS in cells in absence of CPT. Note: nearly all actives have a fitted effect of over 55% in size. Particulars: DT40 Tdp1-/- hTDP1 cells, no CPT, ATP luminescence, 48 h; activity change, negative = growth inhibition: at 46.2 µM (top of the series). The method, boiled down: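 Cells were dispensed at 400 per well, compounds added by pin tool, plates incubated ≥48 hr at 37 °C, then CellTiter-Glo added for 30 min at room temperature before luminescence reading. Line: DT40 Tdp1-/- complemented with hTDP1; camptothecin omitted.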
In general terms: In qHTS, concentration-response curves come from the screen itself.
Consider `Fc1ccc(-c2csc(-c3ccc(C4SCCS4)cc3)n2)cc1F`, for which the Potency result was “inactive”.

Turning to `O=C1C2C3C=CC(C3)C2C(=O)N1c1ccc(-c2nc3ccccc3c(=O)o2)cc1` (stereo not drawn), the Potency result is “inactive”.

In the case of `FC(F)(F)c1ccc(-c2cccc3c2C2CC3CCN2Cc2ccccc2)cc1` (stereo not drawn), the Potency is 13 µM (active).

As for `Cc1ccc(S(=O)(=O)N(C)CC(=O)NC2CCCC2)cc1`, the Potency result is “inactive”. Under `CCOc1ncccc1C(=O)NNC(=O)c1cccc(S(=O)(=O)Nc2ccccc2OC)c1` stands “inactive”. In the case of `COc1cc2c(cc1OC)CN(C(=O)c1ccc(S(=O)(=O)N3CCCCCC3)cc1)CC2`, the Potency is 14.6 µM (active).

Consider `Cc1cccc(NC(=O)c2ccc(OCC(=O)NCc3ccccc3)cc2)c1C`, for which the Potency result is “inactive”. The result for `N#Cc1ccc(-c2ccc(F)cc2)nc1Sc1ccccc1` reads “inactive”; that for `CCOCc1nnc(NC(=O)CSc2ccc(C)cc2)s1`, “inactive”. For the compound `Cc1cccc(N2CCN(C(c3ccccc3)c3nnnn3CC3CCCO3)CC2)c1C` (stereo not drawn), the Potency is 11.6 µM (active). On to `Cc1ccc(S(=O)(=O)N2[C@@H](c3cccc4ccccc34)C(C(=O)O)=C[C@H]2C(C)(C)C)cc1`, for which the Potency entry was “inactive”.

On to `Cc1ccc(C)c(NC(=O)CCC(=O)N/N=C2/CC(=O)CC(C)(C)C2)c1`, for which the Potency result was “inactive”.

`CCN(c1ccccc1)S(=O)(=O)c1ccc(N)cc1`: the Potency entry is “inactive”. `O=C(NCCCN1CCOCC1)c1ccccc1NS(=O)(=O)c1ccc(Br)cc1`: the Potency result is “inactive”. Regarding `COc1cc(C2CC(=O)c3cnc(NC(C)=O)nc3C2)cc(OC)c1OC` (stereo not drawn), the Potency result is “inactive”. Consider `Cc1ccc(S(=O)(=O)N2CCC(N3CCCCCC3)CC2)cc1`, for which the Potency result was “inactive”.

As to `CC(C)n1cnc2c(Nc3cccc(Cl)c3)nc(N(CCO)CCCO)nc21`, the Potency was 14.6 µM (active). The result for `O=C(O)c1cccc(NC(=O)c2cc(-c3cccc(Cl)c3)nc3ccccc23)c1` reads “inactive”; that for `O=C1NC[C@H](CCCCN2C[C@H](Cc3ccc(O)cc3)N(CCc3ccccc3)C(=O)C2=O)N(CCc2ccccc2)C1=O`, “inactive”; that for `O=C1c2ccccc2C(=O)N1CCc1nn[nH]n1`, “inactive”. For the compound `C[C@H]1CN([C@@H](C)CO)C(=O)Cc2cc(NS(C)(=O)=O)ccc2O[C@@H]1CN(C)CC1CC1`, the Potency result is “inactive”.

For `COC(=O)C1=C(C)N=C2SC(C)C(=O)N2C1/C=C/c1ccccc1` (stereo not drawn), the Potency entry was “inactive”.

Regarding `O=C(COC(=O)c1ccc(O)cc1O)NC(=O)c1ccccc1`, the Potency entry is “inactive”. Under `CCN1C(=NCC(C)C)N[C@@H](CCc2ccccc2)[C@H](C(=O)NCC(C)C)[C@H]1C` stands 13 µM (active); under `COc1ccc2sc(-c3ccc(S(C)(=O)=O)cc3)c(-c3ccc(C(N)=O)cc3)c2c1`, “inactive”; under `O=C(Nc1cc(-c2nn(CC(=O)N3CCCCC3)c(=O)c3ccccc23)ccc1N1CCOCC1)c1ccc(Cl)cc1`, “inactive”. Consider `CCc1nnc(NC(=O)Cc2cccs2)s1`, for which the Potency entry is “inactive”. Take `O=C1CN(C(=O)Nc2ccccc2C(F)(F)F)C(c2ccccc2)c2c(sc3c2CCCC3)N1` (stereo not drawn): the Potency is 18.4 µM (active).

For `O=C(COc1ccc(Br)cc1)OCC(=O)c1ccc[nH]1`, the Potency result was “inactive”. Under `CCS(=O)(=O)C1=NSC2=NC(=O)/C(=C\c3cc(C)n(-c4cccc(OC)c4)c3C)C(=N)N21` stands “inactive”. Turning to `c1csc(-c2cn3c(n2)SCC3)c1`, the Potency entry was “inactive”.

On to `Cc1c(OC(C)C(=O)NCC2CCC(C(=O)O)CC2)ccc2c1oc(=O)c1ccccc12` (stereo not drawn), for which the Potency result is “inactive”. In the case of `COc1cc(SC)ccc1C(=O)Nc1nc(C)cs1`, the Potency was 11.6 µM (active). The result for `CNC(=O)c1ccc(NC(=O)c2cccc(C(F)(F)F)c2)cc1` reads “inactive”; that for `COc1ccc(C(=O)Nc2nonc2-c2ccc(OC)c(OC)c2)cc1Cl`, 23.1 µM (active); that for `COC1[C@H](OC(N)=O)C(O)[C@H](Oc2ccc3c(O)c(NC(=O)c4ccc(O)c(CC=C(C)C)c4)c(=O)oc3c2C)OC1(C)C` (stereo partly drawn), “inactive”. The result for `COc1cc(C(=S)N2CCOCC2)cc(OC)c1OC(=O)c1cc([N+](=O)[O-])cc([N+](=O)[O-])c1` reads “inactive”.

Take `CCOC(=O)N1CCN(C(=O)c2n[nH]c(=O)c3ccccc23)CC1`: the Potency result was “inactive”. Under `Cc1ccccc1NC(=O)Cn1c(=O)n(CC2CCCO2)c(=O)c2ccccc21` (stereo not drawn) stands “inactive”.

As to `COc1ccc(NC(=O)N2CCCC(C(=O)Nc3ccccc3OC)C2)cc1` (stereo not drawn), the Potency result was “inactive”. On to `CCCOc1ccc(C2c3c(oc4cc(C)c(C)cc4c3=O)C(=O)N2CCCN2CCOCC2)cc1` (stereo not drawn), for which the Potency result was “inactive”. As for `CC1CC(C)CN(C(=O)C2CC(=O)N(c3ccc(F)cc3)C2)C1` (stereo not drawn), the Potency entry is “inactive”. Take `CCOC(=O)c1c(NC(=O)/C=C/c2ccco2)sc(C)c1C`: the Potency result is “inactive”. `COc1ccc(-c2csc(Cc3nc(O)cs3)n2)cc1`: the Potency was 14.6 µM (active).

As to `O=C(Nc1cccc(NC(=O)c2ccc(Br)cc2)c1)c1ccccc1`, the Potency entry is “inactive”. Consider `COc1ccc(CN2C(=O)C(CC(=O)NCCN3CCOCC3)CC(C(=O)N(C(C)C)C(C)C)=C2C)cc1` (stereo not drawn), for which the Potency entry is “inactive”.

For the compound `Cc1nc2cccnc2nc1C`, the Potency result is “inactive”. As to `CCOc1ccccc1NC(=O)C1CCN(S(=O)(=O)c2c(C)nn(C)c2C)CC1`, the Potency entry was “inactive”. In the case of `c1ccc(-c2cn3c(n2)CCc2ccc4cccnc4c2-3)cc1`, the Potency was 16.4 µM (active). As for `Nc1nonc1-n1nnc(C(=O)N/N=C/C2CCCCC2)c1-c1ccccc1`, the Potency entry was “inactive”. Take `CC1(C)NC(=O)N(CC(=O)N2CCN(S(=O)(=O)c3ccccc3F)CC2)C1=O`: the Potency entry is “inactive”. For `CCCCn1c(=O)c(C(C)=O)c(O)c2ccccc21`, the Potency result is “inactive”. Regarding `O=C(Cc1ccccc1F)NC1CCSc2ccccc21` (stereo not drawn), the Potency entry is “inactive”.

As for `Fc1ccc(CSc2nc(NCc3ccccc3)c3ccccc3n2)cc1`, the Potency was 16.4 µM (active). The result for `O=C(Nc1nc2ccc([N+](=O)[O-])cc2s1)c1ccc(S(=O)(=O)N2CCCc3ccccc32)cc1` reads 4.11 µM (active); that for `COc1ccc(CCNC(=O)c2cnc3sc(N4CCCCCC4)nn3c2=O)cc1OC`, 8.2 µM (active). Consider `O=C(CSc1nnc(-c2ccncc2)o1)NCc1ccc(Cl)cc1`, for which the Potency entry was “inactive”. The result for `CCCCCNC(=O)C1c2ccccc2Oc2ccccc21` reads “inactive”; that for `Cc1ccc(SCCC(=O)NC(C(C)C)C(C)C)cc1`, “inactive”. The result for `Cc1ccc(S(=O)(=O)N2CCCCC2)cc1NC(=O)CCNC(=O)c1ccccc1` reads “inactive”; that for `O=c1oc2ccccc2cc1-c1cn(-c2ccccc2)c(=S)[nH]1`, 3.26 µM (active); that for `CCCC(=O)N1CCC1(C)C(=O)Nc1ccc(-n2cncn2)cc1` (stereo not drawn), “inactive”. The result for `O=C(COC(=O)c1cccs1)NCc1cccs1` reads “inactive”; that for `Nc1nc(SC23CC4CC(CC(C4)C2)C3)ns1`, “inactive”; that for `Cc1cccc(C(=O)Nc2nnc(Cc3c[nH]c4ccccc34)s2)c1`, “inactive”.

`COc1ccc(-c2onc3ccc(C(C)=O)cc23)cc1`: the Potency entry was “inactive”. The result for `COc1ccc(CC(N)C(=O)NC2C(O)[C@H](n3cnc4c(N(C)C)ncnc43)O[C@@H]2CO)cc1` (stereo partly drawn) reads 22.1 µM (active). The result for `COc1ccccc1OCC(=O)Nc1nnc2n1CCS2` reads “inactive”. `C/C(=C\C(=O)c1ccc(Br)cc1)N1CCCCC1`: the Potency result is “inactive”. In the case of `O=C(CSc1ccc(-c2ccccn2)nn1)Nc1ccccc1`, the Potency is 18.4 µM (active).

For `CCCN1C2CCCC1CC(NC(=O)c1cccc(OC)c1)C2` (stereo not drawn), the Potency entry is “inactive”. In the case of `O=C1c2ccccc2C(c2nc3ccccc3[nH]2)N1c1ccccc1` (stereo not drawn), the Potency result was “inactive”. Under `Cn1c(CCNS(=O)(=O)c2ccc(F)cc2)nnc1SCc1cccnc1` stands “inactive”; under `O=C(COC(=O)CSc1nnc(-c2ccc(Cl)cc2)o1)Nc1cc(Cl)cc(Cl)c1`, “inactive”.

In the case of `Cc1ccc(NC(=O)c2nc[nH]c2C(=O)N2CCCCC2)c(C(=O)c2ccccc2)c1`, the Potency entry was “inactive”.

In the case of `CCCCNC(=O)CCn1nc(-c2ccc(Cl)cc2)ccc1=O`, the Potency entry is “inactive”. Regarding `CCCCCCCCCCCCN1C(=O)CSC1c1cccnc1` (stereo not drawn), the Potency is 16.4 µM (active).

Turning to `Cc1ccnc(NC(=O)CCC(=O)N(CC(=O)NCCc2ccccc2)Cc2cccs2)c1`, the Potency result was “inactive”. As to `Cc1ccc(S(=O)(=O)N2CCN(C(=O)COC(=O)c3c(C)cc(C)cc3C)CC2)c(C)c1`, the Potency was 10.3 µM (active). The result for `CC(=O)Nc1ccc(S(=O)(=O)Nc2cccc(NC(=O)C(C)(C)C)c2)cc1` reads “inactive”; that for `COc1ccc([C@H]2CC(=O)C[C@@H](CCn3cc(CC4CCCC4)nn3)O2)cc1`, “inactive”; that for `O=c1ccn([C@@H]2O[C@H](COP(=O)(O)OP(=O)(O)OP(=O)(O)O)[C@@H](O)[C@H]2O)c(=O)[nH]1`, “inactive”.

For the compound `O=C(Nc1ccccc1Cl)c1ccc2nsnc2c1`, the Potency result was “inactive”. For the compound `CC1CCCCC1NC(=O)CCS(=O)(=O)c1cccc2nonc12` (stereo not drawn), the Potency entry is “inactive”. Under `O=C(Nc1ccc2ccccc2c1)/C(=C\c1ccc2c(c1)OCO2)NC(=O)c1ccco1` stands “inactive”; under `Cc1ccc(Cl)cc1N1CCN(C(=O)c2cnc3c(-c4ccc(F)cc4)c(C)nn3c2C)CC1`, “inactive”. Turning to `CCOC(=O)c1c(NC(=O)/C(C#N)=C/c2ccccc2)sc2c1CCC2`, the Potency result was “inactive”.

In the case of `CCN(CC)S(=O)(=O)c1ccc2c(c1)N(CC(=O)NCc1ccccc1)C(=O)CS2`, the Potency entry was “inactive”.

Regarding `CNc1ccc(NC(C)=O)cc1[N+](=O)[O-]`, the Potency entry is “inactive”. Consider `Cc1ccc(-c2csc(N3CCN(c4cc5c(cc4Cl)nc(-c4ccncc4)n5CCOCCO)CC3)n2)cc1`, for which the Potency is 29.1 µM (active). On to `COc1ccc(-c2nc(CCNC(=O)c3ccc(Br)o3)cs2)cc1`, for which the Potency was 20.6 µM (active) and 18.4 µM (active). The result for `CN(C)C(CNC(=O)c1ccc(S(=O)(=O)NCc2ccco2)cc1)c1ccccc1` (stereo not drawn) reads “inactive”; that for `CCSc1nnc2c(n1)OC(c1ccc(OCC(=O)O)cc1)Nc1ccccc1-2` (stereo not drawn), “inactive”; that for `CCN(CC)C(=O)C1CCC(C)(C(=O)O)C1(C)C` (stereo not drawn), “inactive”. `Cc1ccc(CN(C(=O)COc2ccc(Cl)cc2C)C2CCS(=O)(=O)C2)o1` (stereo not drawn): the Potency was 23.1 µM (active). Regarding `C/C=C/c1ccc(OCC(=O)OCC(=O)Nc2c(C)nn(-c3ccccc3)c2C)c(OC)c1`, the Potency result is “inactive”. With `Cc1ccc(C)c(S(=O)(=O)N2CC(=O)Nc3ccccc32)c1`, the Potency entry was “inactive”. Under `COCCn1c(SCc2nc3cc(OC)c(OC)cc3c(=O)[nH]2)nnc1-c1ccncc1` stands “inactive”. For the compound `Cn1c(=O)c2[nH]c(NCC3CCCO3)nc2n(-c2ccccc2)c1=O` (stereo not drawn), the Potency entry is “inactive”. `Cc1ccc(Cl)cc1NC(=O)COC(=O)C1CCCCC1`: the Potency entry is “inactive”. `CN(Cc1ccccc1)c1nc2c(c(=O)[nH]c(=O)n2C)n1CCSc1nc2ccccc2[nH]1`: the Potency result is “inactive”. Regarding `Cc1ccc(-c2cc(C(=O)Oc3ccccc3Cl)no2)cc1C`, the Potency entry was “inactive”. Under `CC(C)C(OC(=O)c1cccs1)C(=O)NC1CCCCC1` (stereo not drawn) stands “inactive”. The result for `O=C(c1ccc(N2CCOCC2)c([N+](=O)[O-])c1)N1CCN(S(=O)(=O)c2cccs2)CC1` reads 16.4 µM (active); that for `CCNC(=S)N(CCN(CC)CC)Cc1cc2cc3c(cc2[nH]c1=O)OCCO3`, “inactive”; that for `Cc1cc2cc3c(N)[nH]nc3nc2cc1C`, “inactive”. `CN(C)CCCNC(=O)c1cc(C(=O)Cc2ccc(Cl)cc2)c[nH]1`: the Potency result was “inactive”. As to `Cc1cccc(-n2c(C)cc(/C=N\NC(=O)c3cccs3)c2C)c1`, the Potency is 16.4 µM (active).
